Assay results reported in the supplement of paper PMC4466140.

Target: SpBzz1-D2
Experiment: SPOT peptide array binding signal intensity (averaged, normalized) (arbitrary units (background-subtracted, floor 0; scale differs between SH3 domains)); higher = stronger binding of the SH3 domain to the peptide
Summary of the method: (§1)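 Four yeast species supplied the SH3 domains, which were expressed as GST fusions in E. coli BL21(DE3) and purified on glutathione Sepharose. Incubation with cellulose membranes carrying synthetic 15-mer peptides, cysteines exchanged for serines, ran overnight at 4°C at 10 μg/ml in TBS-based blocking buffer. Binding signal is reported as normalized, background-subtracted spot intensity averaged over replicates, in arbitrary units not shared between domains.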

Binder	SPOT peptide array binding signal intensity
TPRLSLPRLPNKHHW	0.75
GRLRPKRIAPWHLIQ	1.5

Target: SpCyk3
Experiment: as above
Summary of the method: as §1

Binder	SPOT peptide array binding signal intensity
TPRLSLPRLPNKHHW	2
GRLRPKRIAPWHLIQ	7

Target: SpHof1
Experiment: as above
Summary of the method: as §1

Binder	SPOT peptide array binding signal intensity
TPRLSLPRLPNKHHW	35
GRLRPKRIAPWHLIQ	70

Target: SpHof1-2
Experiment: as above
Summary of the method: as §1

Binder	SPOT peptide array binding signal intensity
TPRLSLPRLPNKHHW	293
GRLRPKRIAPWHLIQ	1.5

Target: SpHof1-3
Experiment: as above
Summary of the method: as §1

Binder	SPOT peptide array binding signal intensity
TPRLSLPRLPNKHHW	136
GRLRPKRIAPWHLIQ	299

Target: SpHse1
Experiment: as above
Summary of the method: as §1

Binder	SPOT peptide array binding signal intensity
TPRLSLPRLPNKHHW	416
GRLRPKRIAPWHLIQ	309

Target: SpLsb1
Experiment: as above
Summary of the method: as §1

Binder	SPOT peptide array binding signal intensity
TPRLSLPRLPNKHHW	≤ 0
GRLRPKRIAPWHLIQ	5.5

Target: SpLsb4
Experiment: as above
Summary of the method: as §1

Binder	SPOT peptide array binding signal intensity
TPRLSLPRLPNKHHW	357
GRLRPKRIAPWHLIQ	95.5

Target: SpMyo1
Experiment: as above
Summary of the method: as §1

Binder	SPOT peptide array binding signal intensity
TPRLSLPRLPNKHHW	5.5
GRLRPKRIAPWHLIQ	2.5

Target: SpNbp2
Experiment: as above
Summary of the method: as §1

Binder	SPOT peptide array binding signal intensity
TPRLSLPRLPNKHHW	61
GRLRPKRIAPWHLIQ	110

Target: SpPex13
Experiment: as above
Summary of the method: as §1

Binder	SPOT peptide array binding signal intensity
TPRLSLPRLPNKHHW	5
GRLRPKRIAPWHLIQ	4

Target: SpRvs167
Experiment: as above
Summary of the method: as §1

Binder	SPOT peptide array binding signal intensity
TPRLSLPRLPNKHHW	302
GRLRPKRIAPWHLIQ	9

Target: SpSla1-D1-D2
Experiment: as above
Summary of the method: as §1

Binder	SPOT peptide array binding signal intensity
TPRLSLPRLPNKHHW	7
GRLRPKRIAPWHLIQ	≤ 0

Target: SpSla1-D3
Experiment: as above
Summary of the method: as §1

Binder	SPOT peptide array binding signal intensity
TPRLSLPRLPNKHHW	≤ 0
GRLRPKRIAPWHLIQ	≤ 0

Target: AgAbp1
Experiment: as above
Summary of the method: as §1

Binder	SPOT peptide array binding signal intensity
SLSRRRFSLPSMPNV	83.5
GRLRPKRIAPWHLIQ	84.5

Target: AgBbc1
Experiment: as above
Summary of the method: as §1

Binder	SPOT peptide array binding signal intensity
SLSRRRFSLPSMPNV	114
GRLRPKRIAPWHLIQ	22.8

Target: AgBem1-D1
Experiment: as above
Summary of the method: as §1

Binder	SPOT peptide array binding signal intensity
SLSRRRFSLPSMPNV	418
GRLRPKRIAPWHLIQ	21

Target: AgBzz1-D1
Experiment: as above
Summary of the method: as §1

Binder	SPOT peptide array binding signal intensity
SLSRRRFSLPSMPNV	44.5
GRLRPKRIAPWHLIQ	22

Target: AgBzz1-D2
Experiment: as above
Summary of the method: as §1

Binder	SPOT peptide array binding signal intensity
SLSRRRFSLPSMPNV	72.5
GRLRPKRIAPWHLIQ	15.5

Target: AgCyk3
Experiment: as above
Summary of the method: as §1

Binder	SPOT peptide array binding signal intensity
SLSRRRFSLPSMPNV	6.5
GRLRPKRIAPWHLIQ	4

Target: AgFus1
Experiment: as above
Summary of the method: as §1

Binder	SPOT peptide array binding signal intensity
SLSRRRFSLPSMPNV	404
GRLRPKRIAPWHLIQ	106

Target: AgHof1
Experiment: as above
Summary of the method: as §1

Binder	SPOT peptide array binding signal intensity
SLSRRRFSLPSMPNV	158
GRLRPKRIAPWHLIQ	15

Target: AgHse1
Experiment: as above
Summary of the method: as §1

Binder	SPOT peptide array binding signal intensity
SLSRRRFSLPSMPNV	1010
GRLRPKRIAPWHLIQ	542

Target: AgLsb1
Experiment: as above
Summary of the method: as §1

Binder	SPOT peptide array binding signal intensity
SLSRRRFSLPSMPNV	1240
GRLRPKRIAPWHLIQ	≤ 0

Target: AgLsb4
Experiment: as above
Summary of the method: as §1

Binder	SPOT peptide array binding signal intensity
SLSRRRFSLPSMPNV	41.5
GRLRPKRIAPWHLIQ	36

Target: AgMyo5
Experiment: as above
Summary of the method: as §1

Binder	SPOT peptide array binding signal intensity
SLSRRRFSLPSMPNV	3
GRLRPKRIAPWHLIQ	0.5

Target: AgNbp2
Experiment: as above
Summary of the method: as §1

Binder	SPOT peptide array binding signal intensity
SLSRRRFSLPSMPNV	97.5
GRLRPKRIAPWHLIQ	590

Target: AgRvs167
Experiment: as above
Summary of the method: as §1

Binder	SPOT peptide array binding signal intensity
SLSRRRFSLPSMPNV	5
GRLRPKRIAPWHLIQ	3.83

Target: AgSho1
Experiment: as above
Summary of the method: as §1

Binder	SPOT peptide array binding signal intensity
SLSRRRFSLPSMPNV	28
GRLRPKRIAPWHLIQ	≤ 0

Target: AgSla1-D1-D2
Experiment: as above
Summary of the method: as §1

Binder	SPOT peptide array binding signal intensity
SLSRRRFSLPSMPNV	60
GRLRPKRIAPWHLIQ	44

Target: AgSla1-D3
Experiment: as above
Summary of the method: as §1

Binder	SPOT peptide array binding signal intensity
SLSRRRFSLPSMPNV	6
GRLRPKRIAPWHLIQ	2.5

Target: CaAbp1-D1
Experiment: as above
Summary of the method: as §1

Binder	SPOT peptide array binding signal intensity
SLSRRRFSLPSMPNV	872
GRLRPKRIAPWHLIQ	1010

Target: CaAbp1-D2
Experiment: as above
Summary of the method: as §1

Binder	SPOT peptide array binding signal intensity
SLSRRRFSLPSMPNV	370
GRLRPKRIAPWHLIQ	666

Target: CaBbc1
Experiment: as above
Summary of the method: as §1

Binder	SPOT peptide array binding signal intensity
SLSRRRFSLPSMPNV	471
GRLRPKRIAPWHLIQ	156

Target: CaBem1-D1
Experiment: as above
Summary of the method: as §1

Binder	SPOT peptide array binding signal intensity
SLSRRRFSLPSMPNV	112
GRLRPKRIAPWHLIQ	26

Target: CaBzz1-D1
Experiment: as above
Summary of the method: as §1

Binder	SPOT peptide array binding signal intensity
SLSRRRFSLPSMPNV	183
GRLRPKRIAPWHLIQ	73

Target: CaBzz1-D2
Experiment: as above
Summary of the method: as §1

Binder	SPOT peptide array binding signal intensity
SLSRRRFSLPSMPNV	189
GRLRPKRIAPWHLIQ	79.2

Target: CaCyk3
Experiment: as above
Summary of the method: as §1

Binder	SPOT peptide array binding signal intensity
SLSRRRFSLPSMPNV	87.5
GRLRPKRIAPWHLIQ	112

Target: CaFus1
Experiment: as above
Summary of the method: as §1

Binder	SPOT peptide array binding signal intensity
SLSRRRFSLPSMPNV	1080
GRLRPKRIAPWHLIQ	178

Target: CaHof1
Experiment: as above
Summary of the method: as §1

Binder	SPOT peptide array binding signal intensity
SLSRRRFSLPSMPNV	0.5
GRLRPKRIAPWHLIQ	0.75

Target: CaHse1
Experiment: as above
Summary of the method: as §1

Binder	SPOT peptide array binding signal intensity
SLSRRRFSLPSMPNV	62.8
GRLRPKRIAPWHLIQ	11.8

Target: CaLsb1
Experiment: as above
Summary of the method: as §1

Binder	SPOT peptide array binding signal intensity
SLSRRRFSLPSMPNV	13
GRLRPKRIAPWHLIQ	≤ 0

Target: CaLsb4
Experiment: as above
Summary of the method: as §1

Binder	SPOT peptide array binding signal intensity
SLSRRRFSLPSMPNV	52.5
GRLRPKRIAPWHLIQ	67

Target: CaMyo5
Experiment: as above
Summary of the method: as §1

Binder	SPOT peptide array binding signal intensity
SLSRRRFSLPSMPNV	14.5
GRLRPKRIAPWHLIQ	2.5

Target: CaNbp2
Experiment: as above
Summary of the method: as §1

Binder	SPOT peptide array binding signal intensity
GRLRPKRIAPWHLIQ	1940

Target: CaRvs167
Experiment: as above
Summary of the method: as §1

Binder	SPOT peptide array binding signal intensity
GRLRPKRIAPWHLIQ	9.17

Target: CaRvs167-3
Experiment: as above
Summary of the method: as §1

Binder	SPOT peptide array binding signal intensity
GRLRPKRIAPWHLIQ	49.2

Target: CaSho1
Experiment: as above
Summary of the method: as §1

Binder	SPOT peptide array binding signal intensity
GRLRPKRIAPWHLIQ	174

Target: CaSla1-D1-D2
Experiment: as above
Summary of the method: as §1

Binder	SPOT peptide array binding signal intensity
GRLRPKRIAPWHLIQ	143

Target: CaSla1-D3
Experiment: as above
Summary of the method: as §1

Binder	SPOT peptide array binding signal intensity
GRLRPKRIAPWHLIQ	1

Target: ScAbp1
Experiment: as above
Summary of the method: as §1

Binder	SPOT peptide array binding signal intensity
GRLRPKRIAPWHLIQ	13

Target: ScBbc1
Experiment: as above
Summary of the method: as §1

Binder	SPOT peptide array binding signal intensity
GRLRPKRIAPWHLIQ	24.5

Target: ScBem1-D1
Experiment: as above
Summary of the method: as §1

Binder	SPOT peptide array binding signal intensity
GRLRPKRIAPWHLIQ	8.5

Target: ScBzz1-D1
Experiment: as above
Summary of the method: as §1

Binder	SPOT peptide array binding signal intensity
GRLRPKRIAPWHLIQ	0.5

Target: ScBzz1-D2
Experiment: as above
Summary of the method: as §1

Binder	SPOT peptide array binding signal intensity
GRLRPKRIAPWHLIQ	3

Target: ScCyk3
Experiment: as above
Summary of the method: as §1

Binder	SPOT peptide array binding signal intensity
GRLRPKRIAPWHLIQ	242

Target: ScFus1
Experiment: as above
Summary of the method: as §1

Binder	SPOT peptide array binding signal intensity
GRLRPKRIAPWHLIQ	106

Target: ScHof1
Experiment: as above
Summary of the method: as §1

Binder	SPOT peptide array binding signal intensity
GRLRPKRIAPWHLIQ	0.25

Target: ScHse1
Experiment: as above
Summary of the method: as §1

Binder	SPOT peptide array binding signal intensity
GRLRPKRIAPWHLIQ	1020

Target: ScLsb1
Experiment: as above
Summary of the method: as §1

Binder	SPOT peptide array binding signal intensity
GRLRPKRIAPWHLIQ	2.5

Target: ScLsb2
Experiment: as above
Summary of the method: as §1

Binder	SPOT peptide array binding signal intensity
GRLRPKRIAPWHLIQ	2

Target: ScLsb3
Experiment: as above
Summary of the method: as §1

Binder	SPOT peptide array binding signal intensity
GRLRPKRIAPWHLIQ	131

Target: ScLsb4
Experiment: as above
Summary of the method: as §1

Binder	SPOT peptide array binding signal intensity
GRLRPKRIAPWHLIQ	2

Target: ScMyo3
Experiment: as above
Summary of the method: as §1

Binder	SPOT peptide array binding signal intensity
GRLRPKRIAPWHLIQ	1

Target: ScMyo5
Experiment: as above
Summary of the method: as §1

Binder	SPOT peptide array binding signal intensity
GRLRPKRIAPWHLIQ	1.5

Target: ScNbp2
Experiment: as above
Summary of the method: as §1

Binder	SPOT peptide array binding signal intensity
GRLRPKRIAPWHLIQ	1940

Target: ScPex13
Experiment: as above
Summary of the method: as §1

Binder	SPOT peptide array binding signal intensity
GRLRPKRIAPWHLIQ	10

Target: ScRvs167
Experiment: as above
Summary of the method: as §1

Binder	SPOT peptide array binding signal intensity
GRLRPKRIAPWHLIQ	27.7

Target: ScSho1
Experiment: as above
Summary of the method: as §1

Binder	SPOT peptide array binding signal intensity
GRLRPKRIAPWHLIQ	195

Target: ScSla1-D1-D2
Experiment: as above
Summary of the method: as §1

Binder	SPOT peptide array binding signal intensity
GRLRPKRIAPWHLIQ	134

Target: ScSla1-D3
Experiment: as above
Summary of the method: as §1

Binder	SPOT peptide array binding signal intensity
GRLRPKRIAPWHLIQ	5

Target: SpAbp1-D1
Experiment: as above
Summary of the method: as §1

Binder	SPOT peptide array binding signal intensity
GRLRPKRIAPWHLIQ	226

Target: SpBbc1
Experiment: as above
Summary of the method: as §1

Binder	SPOT peptide array binding signal intensity
GRLRPKRIAPWHLIQ	1

Target: SpBzz1-D1
Experiment: as above
Summary of the method: as §1

Binder	SPOT peptide array binding signal intensity
GRLRPKRIAPWHLIQ	228
